Experimental findings from PubChem BioAssay (EPA / NIEHS) are described below.

The nature of experiment [1]: ATG_TAL_CIS: Attagene CIS-FACTORIAL HepG2 Assay for human TAL Basal Promoter (AID 2282966; active = hit-call score of the fitted dose curve at least 0.9, where 1 is the maximum; inactive = score below 0.9;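 also: background control endpoint measuring basal TAL promoter reporter mRNA not a specific factor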). The settings on record: HepG2 Attagene cis-factorial TAL promoter reporter; actives raise or lower the signal. An outline of the steps:
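HepG2 cells were transiently transfected with promoter-driven multiplexed reporter units and dosed for 24 h. Reporter mRNA was measured by RT-PCR with capillary electrophoresis fluorescence; bidirectional fits used DMSO as baseline, serving as a background control.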

Experiment [2] is described as follows: ATG_TGFb_CIS: Attagene CIS-FACTORIAL HepG2 Assay for human Transforming Growth Factor (TGF) (AID 2282967; active = hit-call score of the fitted dose curve at least 0.9, where 1 is the maximum; inactive = score below 0.9). The settings on record: HepG2 Attagene CIS TGFb reporter, mRNA transcription; actives raise or lower the signal. An outline of the steps:
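HepG2 cells transiently transfected with cis-promoter-driven multiplexed reporter units; 24 h compound exposure. Reporter mRNA measured by RT-PCR, 6-FAM labeling, HpaI digestion and capillary electrophoresis; bidirectional fit versus DMSO baseline.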

A short description of experiment [3]: ATG_VDRE_CIS: Attagene CIS-FACTORIAL HepG2 Assay for human Vitamin D Receptor Element (VDRE) (AID 2282968; active = hit-call score of the fitted dose curve at least 0.9, where 1 is the maximum; inactive = score below 0.9). As to conditions: HepG2 VDRE cis-reporter transcription, actives raise or lower the signal. The procedure, abridged: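 HepG2 cells transiently transfected with cis-element reporter units, dosed 24 h; reporter mRNA measured by RT-PCR, 6-FAM labeling, HpaI digestion and capillary electrophoresis. Activity fitted bidirectionally against DMSO baseline.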

Experiment [4] addresses Nuclear receptor subfamily 1 group I member 3 (Homo sapiens) (UniProt Q14994). The experiment in a line: ATG_CAR_TRANS: Attagene TRANS-FACTORIAL HepG2 Assay for human Constitutive Androstane Receptor (CAR) (AID 2282969).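 Also: activators raise reporter mRNA above DMSO so AC50 marks induction.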 As to conditions: HepG2 Attagene TRANS-FACTORIAL CAR reporter. An outline of the steps: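 HepG2 cells transiently transfected with multiplexed GAL4-UAS reporter units expressing chimeric NR-Gal4 proteins; compound exposure 24 h. Reporter mRNA measured by RT-PCR, 6-FAM labelling, HpaI digestion and capillary electrophoresis; gain-of-signal fitted against DMSO baseline.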

The target in experiment [5] is Estrogen receptor (Homo sapiens) (UniProt P03372). The experiment in a line: ATG_ERa_TRANS: Attagene TRANS-FACTORIAL HepG2 Assay for human Estrogen Receptor alpha (ERa) (AID 2282970). As to conditions: HepG2 Attagene TRANS ERa GAL4 reporter, mRNA. The procedure, abridged:
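HepG2 cells transiently transfected with multiplexed GAL4-UAS reporter units; ERa activity read via exogenous chimeric NR-Gal4 protein. After 24 hour compound exposure, reporter mRNA measured by RT-PCR with 6-FAM labelling and capillary electrophoresis; gain-of-signal fitted relative to DMSO.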

Experiment [6] has as its target Steroid hormone receptor ERR1 (Homo sapiens) (UniProt P11474). The experiment in a line: ATG_ERRa_TRANS: Attagene TRANS-FACTORIAL HepG2 Assay for human Estrogen-Related Receptor alpha (ERRa) (AID 2282971). The settings on record: HepG2 Attagene TRANS reporter, ERRa transactivation. An outline of the steps:
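HepG2 cells transiently transfected with multiplexed GAL4-UAS reporter units reading chimeric ERRa-Gal4 activity; 24 h compound exposure. Reporter mRNA measured by RT-PCR, 6-FAM labelling, HpaI digest and capillary electrophoresis; gain of signal fitted versus DMSO baseline.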

For experiment [7], the target named is X-box-binding protein 1 (Homo sapiens) (UniProt P17861). The experiment in a line: ATG_Xbp1_CIS: Attagene CIS-FACTORIAL HepG2 Assay for human X-box Binding Protein 1 (XBP1) (AID 2282972; active = hit-call score of the fitted dose curve at least 0.9, where 1 is the maximum; inactive = score below 0.9). As to conditions: HepG2 XBP1 cis-element reporter, Attagene multiplex; actives raise or lower the signal. An outline of the steps:
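HepG2 cells transiently transfected with cis-regulated multiple reporter transcription units; endogenous transcription factor activity measured 24 hours after chemical dosing. Reporter mRNA quantified by RT-PCR, 6-FAM primer extension, HpaI digestion and capillary electrophoresis; bidirectional fitting versus DMSO.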

Experiment [8] in a line: ATG_GAL4_TRANS: Attagene TRANS-FACTORIAL HepG2 Assay for GAL4 (Internal Marker) (AID 2282976). The settings on record: HepG2 Attagene TRANS GAL4 internal marker reporter. The procedure, abridged: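 HepG2 cells transiently transfected with multiplexed GAL4-UAS reporter constructs were dosed for 24 h. Reporter mRNA was measured by RT-PCR, 6-FAM primer extension, HpaI digestion and capillary electrophoresis, and gain of signal was fitted relative to DMSO.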

Experiment [9] addresses Glucocorticoid receptor (Homo sapiens) (UniProt P04150). The experiment in a line: ATG_GR_TRANS: Attagene TRANS-FACTORIAL HepG2 Assay for human Glucocorticoid Receptor (GR) (AID 2282978).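 Also: activators score as hits since higher reporter transcript over DMSO is fitted.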 As to conditions: HepG2 Attagene TRANS GR reporter, mRNA transcription. An outline of the steps: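 After 24 h incubation with test chemical, transfected HepG2 cells were lysed for RNA; reporter cDNA was amplified, FAM-labelled, HpaI-digested and sized on a capillary analyser. Signal gain relative to DMSO was scored.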

The target of experiment [10] is Bile acid receptor (Homo sapiens) (UniProt Q96RI1). The experiment in a line: ATG_FXR_TRANS: Attagene TRANS-FACTORIAL HepG2 Assay for Farnesoid X Receptor (FXR) (AID 2282979).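 Also: hits raise reporter mRNA above DMSO so AC50 marks FXR activation.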 The settings on record: HepG2 Attagene TRANS FXR-GAL4 reporter transcription. An outline of the steps:
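HepG2 cells transiently transfected with reporter constructs in which a chimeric FXR-GAL4 protein drives a GAL4-UAS reporter; 24 h compound exposure. Reporter mRNA measured by RT-PCR, FAM labelling, HpaI digestion and capillary electrophoresis; gain-of-signal versus DMSO.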

The nature of experiment [11]: ATG_M_06_TRANS: Attagene TRANS-FACTORIAL HepG2 Assay for M06 Transcription Factor (Internal Marker) (AID 2282983).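 Also: reporter transcript level by RT-PCR then capillary electrophoresis fluorescence.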 As to conditions: HepG2 Attagene TRANS M06 internal marker reporter. An outline of the steps:
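HepG2 cells transiently transfected with multiplexed GAL4-UAS reporter transcription units; after 24 h compound exposure, reporter mRNA measured by RT-PCR, FAM-labelled primer extension, HpaI digestion and capillary electrophoresis. Gain-of-signal fitted versus DMSO baseline; background control readout.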

Experiment [12] deals with Nuclear receptor subfamily 4 group A member 2 (Homo sapiens) (UniProt P43354). As to the kind of experiment: ATG_NURR1_TRANS: Attagene TRANS-FACTORIAL HepG2 Assay for human Nuclear Receptor Related Protein 1 (NURR1) (AID 2282985). The settings on record: HepG2 Attagene TRANS reporter, mRNA readout. An outline of the steps:
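HepG2 cells transiently transfected with GAL4-UAS reporter units and chimeric NR-Gal4 constructs; chemical exposure 24 h. Reporter mRNA quantified by RT-PCR, fluorescent labelling and capillary electrophoresis; gain of signal fitted relative to DMSO baseline.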

For experiment [13], the target named is Transcriptional activator Myb (Homo sapiens) (UniProt P10242). As to the kind of experiment: ATG_Myb_CIS: Attagene CIS-FACTORIAL HepG2 Assay for human Myeloblastosis (Myb) Proto-Oncogene Transcription Factor (AID 2282986; active = hit-call score of the fitted dose curve at least 0.9, where 1 is the maximum; inactive = score below 0.9). The settings on record: HepG2 Attagene CIS-FACTORIAL Myb reporter transcription; actives raise or lower the signal. An outline of the steps:
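After 24 h of compound dosing, total RNA from transfected HepG2 cells is reverse-transcribed and the reporter sequences amplified, labeled and separated by capillary electrophoresis. Values come from bidirectional fitting against DMSO.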

In experiment [14] the target is Nuclear respiratory factor 1 (Homo sapiens) (UniProt Q16656). The experiment in a line: ATG_NRF1_CIS: Attagene CIS-FACTORIAL HepG2 Assay for human Nuclear Respiratory Factor 1 (NRF1) Orphan Gene (AID 2282987; active = hit-call score of the fitted dose curve at least 0.9, where 1 is the maximum; inactive = score below 0.9). The settings on record: HepG2 NRF1 cis-element reporter, Attagene multiplex; actives raise or lower the signal. An outline of the steps: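 Measured: fluorescent reporter-specific RT-PCR products from transfected HepG2 cells, separated by capillary electrophoresis. Exposure lasted 24 h. Analysis used bidirectional curve fitting with DMSO as negative control.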

Experiment [15] is described as follows: ATG_NFI_CIS: Attagene CIS-FACTORIAL HepG2 Assay for human Nuclear Factor I (NFI) (AID 2282989; active = hit-call score of the fitted dose curve at least 0.9, where 1 is the maximum; inactive = score below 0.9). The settings on record: HepG2 cis-regulatory reporter, NFI response element transcription; actives raise or lower the signal. An outline of the steps:
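HepG2 cells transiently transfected with cis-element-driven multiplexed reporter transcription units, dosed for 24 h. Reporter mRNA quantified by RT-PCR, fluorescent labelling, HpaI digestion and capillary electrophoresis; bidirectional fit versus DMSO baseline.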

A short description of experiment [16]: ATG_M_19_TRANS: Attagene TRANS-FACTORIAL HepG2 Assay for M19 Transcription Factor (Internal Marker) (AID 2282974). As to conditions: HepG2 Attagene TRANS-FACTORIAL M19 internal marker reporter. An outline of the steps: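 Transfected HepG2 (GAL4-UAS MRTUs), 24 h compound, TriZol RNA, DNase-treated RT, reporter PCR, FAM label, HpaI digest, CE fluorescence; gain vs DMSO.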

The target in experiment [17] is Hepatocyte nuclear factor 4-alpha (Homo sapiens) (UniProt P41235). As to the kind of experiment: ATG_HNF4a_TRANS: Attagene TRANS-FACTORIAL HepG2 Assay for human Hepatocyte Nuclear Factor 4 alpha (HNF4a) (AID 2282982). The settings on record: HepG2 HNF4a transactivation reporter, mRNA readout. The procedure, abridged:
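HepG2 cells transiently transfected with multiplexed GAL4-UAS reporter units responsive to chimeric NR-GAL4 proteins; compound exposure 24 h. Reporter mRNA quantified by RT-PCR, 6-FAM labelling, HpaI digestion and capillary electrophoresis; gain of signal versus DMSO baseline.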

Experiment [18] is described as follows: ATG_M_32_TRANS: Attagene TRANS-FACTORIAL HepG2 Assay for M32 Transcription Factor (Internal Marker) (AID 2282984). The settings on record: HepG2 Attagene TRANS M32 internal marker reporter. The procedure, abridged:
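HepG2 cells transiently transfected with multiple GAL4-UAS reporter transcription units, dosed for 24 hours; reporter mRNA quantified by RT-PCR, 6-FAM primer extension, HpaI digestion and capillary electrophoresis. Gain-of-signal fitted versus DMSO baseline; internal background-control marker.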

The target in experiment [19] is Oxysterols receptor LXR-alpha (Homo sapiens) (UniProt Q13133). As to the kind of experiment: ATG_LXRa_TRANS: Attagene TRANS-FACTORIAL HepG2 Assay for human Liver X Receptor alpha (LXRa) (AID 2282980). The settings on record: HepG2 Attagene TRANS reporter, LXRa transactivation. An outline of the steps:
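HepG2 cells were transiently transfected with multiplexed reporter units driven by chimeric LXRa–GAL4 fusion proteins, then dosed for 24 h. Reporter mRNA was quantified by RT-PCR, fluorescent labelling and capillary electrophoresis; gain of signal fitted against DMSO baseline.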

Records with an inconclusive call do not appear. The source made the active and inactive calls. The calls were made as follows, unless noted: active = hit-call score of the fitted dose curve at least 0.9, where 1 is the maximum; inconclusive = response in the unintended direction; inactive = score below 0.9.

Sequence of Nuclear respiratory factor 1 (Homo sapiens) (Q16656 whole entry, looked up): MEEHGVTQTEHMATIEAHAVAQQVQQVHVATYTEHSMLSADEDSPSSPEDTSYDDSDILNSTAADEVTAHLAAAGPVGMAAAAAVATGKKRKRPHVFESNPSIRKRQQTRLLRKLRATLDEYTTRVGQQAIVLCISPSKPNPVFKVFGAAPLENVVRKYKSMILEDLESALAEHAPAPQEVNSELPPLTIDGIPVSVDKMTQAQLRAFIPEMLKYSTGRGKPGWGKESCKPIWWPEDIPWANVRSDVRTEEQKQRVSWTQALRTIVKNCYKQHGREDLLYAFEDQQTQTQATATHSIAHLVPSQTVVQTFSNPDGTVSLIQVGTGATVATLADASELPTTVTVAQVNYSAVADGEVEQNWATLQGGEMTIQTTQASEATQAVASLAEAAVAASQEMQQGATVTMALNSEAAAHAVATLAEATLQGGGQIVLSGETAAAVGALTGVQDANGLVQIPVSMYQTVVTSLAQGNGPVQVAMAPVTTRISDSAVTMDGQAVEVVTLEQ
Sequence of Estrogen receptor (Homo sapiens) (P03372 whole entry, looked up, the tested form may be a part): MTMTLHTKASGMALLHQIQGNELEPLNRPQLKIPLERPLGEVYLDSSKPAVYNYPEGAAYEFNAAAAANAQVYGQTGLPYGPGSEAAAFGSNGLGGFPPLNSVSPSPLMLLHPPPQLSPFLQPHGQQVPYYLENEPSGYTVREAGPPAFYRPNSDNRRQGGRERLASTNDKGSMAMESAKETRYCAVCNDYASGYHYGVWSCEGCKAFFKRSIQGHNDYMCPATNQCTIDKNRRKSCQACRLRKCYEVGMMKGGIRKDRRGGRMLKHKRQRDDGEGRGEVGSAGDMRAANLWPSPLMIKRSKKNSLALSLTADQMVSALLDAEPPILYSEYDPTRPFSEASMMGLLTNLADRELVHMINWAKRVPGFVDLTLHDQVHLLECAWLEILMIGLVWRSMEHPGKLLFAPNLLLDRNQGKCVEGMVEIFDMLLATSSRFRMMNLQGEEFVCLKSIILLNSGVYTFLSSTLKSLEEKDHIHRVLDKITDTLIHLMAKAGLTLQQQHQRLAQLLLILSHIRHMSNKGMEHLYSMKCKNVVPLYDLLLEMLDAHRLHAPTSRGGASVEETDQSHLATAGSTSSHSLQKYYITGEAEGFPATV
Sequence of Nuclear receptor subfamily 1 group I member 3 (Homo sapiens) (Q14994 whole entry, looked up, the tested form may be a part): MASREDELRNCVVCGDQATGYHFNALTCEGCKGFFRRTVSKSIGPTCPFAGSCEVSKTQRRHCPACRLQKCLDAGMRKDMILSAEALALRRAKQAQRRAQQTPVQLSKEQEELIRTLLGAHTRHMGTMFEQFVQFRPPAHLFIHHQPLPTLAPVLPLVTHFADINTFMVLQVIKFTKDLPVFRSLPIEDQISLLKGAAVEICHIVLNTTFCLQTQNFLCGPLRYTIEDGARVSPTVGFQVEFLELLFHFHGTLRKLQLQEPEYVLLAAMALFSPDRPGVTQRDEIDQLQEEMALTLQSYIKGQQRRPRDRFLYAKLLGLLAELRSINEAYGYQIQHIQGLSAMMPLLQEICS
Sequence of Transcriptional activator Myb (Homo sapiens) (P10242 whole entry, looked up): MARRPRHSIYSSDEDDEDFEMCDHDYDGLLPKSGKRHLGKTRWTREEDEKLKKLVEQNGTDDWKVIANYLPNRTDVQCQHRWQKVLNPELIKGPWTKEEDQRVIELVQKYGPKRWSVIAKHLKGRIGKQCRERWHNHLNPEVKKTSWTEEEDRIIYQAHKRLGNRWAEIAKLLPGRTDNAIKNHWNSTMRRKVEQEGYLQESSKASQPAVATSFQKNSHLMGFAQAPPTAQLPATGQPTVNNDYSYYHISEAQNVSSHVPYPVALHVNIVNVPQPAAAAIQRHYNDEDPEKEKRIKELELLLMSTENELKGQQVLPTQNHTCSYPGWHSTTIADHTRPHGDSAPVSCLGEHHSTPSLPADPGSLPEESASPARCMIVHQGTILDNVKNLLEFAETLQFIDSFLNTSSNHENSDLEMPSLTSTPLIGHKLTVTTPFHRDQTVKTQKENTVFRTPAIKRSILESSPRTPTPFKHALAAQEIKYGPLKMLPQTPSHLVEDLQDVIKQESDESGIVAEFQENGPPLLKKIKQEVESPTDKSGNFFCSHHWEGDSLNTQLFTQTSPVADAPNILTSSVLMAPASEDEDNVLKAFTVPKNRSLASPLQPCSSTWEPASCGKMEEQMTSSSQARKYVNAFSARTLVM
Sequence of X-box-binding protein 1 (Homo sapiens) (P17861 whole entry, looked up): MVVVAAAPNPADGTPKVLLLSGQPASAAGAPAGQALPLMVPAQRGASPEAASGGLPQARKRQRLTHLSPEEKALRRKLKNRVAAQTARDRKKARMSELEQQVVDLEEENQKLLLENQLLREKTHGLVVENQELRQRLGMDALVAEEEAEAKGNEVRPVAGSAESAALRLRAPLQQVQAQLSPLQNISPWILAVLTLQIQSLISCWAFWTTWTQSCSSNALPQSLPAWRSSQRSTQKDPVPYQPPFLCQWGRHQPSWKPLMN
Sequence of Nuclear receptor subfamily 4 group A member 2 (Homo sapiens) (P43354 whole entry, looked up, the tested form may be a part): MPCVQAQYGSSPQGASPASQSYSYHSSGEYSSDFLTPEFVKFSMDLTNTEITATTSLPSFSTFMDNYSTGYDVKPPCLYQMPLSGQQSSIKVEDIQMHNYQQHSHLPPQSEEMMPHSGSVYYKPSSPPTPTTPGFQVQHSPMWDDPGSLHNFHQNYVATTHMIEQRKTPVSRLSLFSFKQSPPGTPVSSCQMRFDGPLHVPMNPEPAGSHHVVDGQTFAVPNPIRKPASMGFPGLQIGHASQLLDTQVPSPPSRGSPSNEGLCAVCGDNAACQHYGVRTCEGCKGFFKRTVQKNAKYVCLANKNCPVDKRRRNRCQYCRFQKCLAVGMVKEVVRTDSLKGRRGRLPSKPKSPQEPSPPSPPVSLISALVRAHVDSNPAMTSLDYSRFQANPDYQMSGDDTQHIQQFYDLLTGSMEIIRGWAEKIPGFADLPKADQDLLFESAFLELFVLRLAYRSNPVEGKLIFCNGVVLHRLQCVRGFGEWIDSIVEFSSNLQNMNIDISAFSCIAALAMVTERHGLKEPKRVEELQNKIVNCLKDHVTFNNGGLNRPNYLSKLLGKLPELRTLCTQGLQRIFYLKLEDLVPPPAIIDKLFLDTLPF
Sequence of Glucocorticoid receptor (Homo sapiens) (P04150 whole entry, looked up): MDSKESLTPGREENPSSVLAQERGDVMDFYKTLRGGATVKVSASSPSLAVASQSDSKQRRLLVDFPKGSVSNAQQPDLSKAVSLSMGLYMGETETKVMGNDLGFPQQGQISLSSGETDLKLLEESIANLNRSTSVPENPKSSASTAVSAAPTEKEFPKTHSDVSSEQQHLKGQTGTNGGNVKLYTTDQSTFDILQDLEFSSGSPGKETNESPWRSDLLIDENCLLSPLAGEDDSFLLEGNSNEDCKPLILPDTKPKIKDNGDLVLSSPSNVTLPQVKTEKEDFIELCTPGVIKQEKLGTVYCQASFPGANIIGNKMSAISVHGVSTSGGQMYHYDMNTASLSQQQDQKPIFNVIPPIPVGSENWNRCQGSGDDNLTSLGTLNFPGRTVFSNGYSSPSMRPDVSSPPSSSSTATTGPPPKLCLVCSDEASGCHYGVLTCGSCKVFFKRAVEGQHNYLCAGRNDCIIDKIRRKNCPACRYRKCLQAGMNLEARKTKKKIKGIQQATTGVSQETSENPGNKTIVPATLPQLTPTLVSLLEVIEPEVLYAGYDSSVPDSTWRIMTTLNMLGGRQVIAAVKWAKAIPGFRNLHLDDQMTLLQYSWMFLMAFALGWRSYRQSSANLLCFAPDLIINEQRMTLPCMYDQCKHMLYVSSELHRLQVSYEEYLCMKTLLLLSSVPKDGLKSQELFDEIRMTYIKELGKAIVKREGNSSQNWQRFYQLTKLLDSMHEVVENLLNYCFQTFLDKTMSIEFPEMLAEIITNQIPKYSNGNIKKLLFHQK
Sequence of Bile acid receptor (Homo sapiens) (Q96RI1 whole entry, looked up, the tested form may be a part): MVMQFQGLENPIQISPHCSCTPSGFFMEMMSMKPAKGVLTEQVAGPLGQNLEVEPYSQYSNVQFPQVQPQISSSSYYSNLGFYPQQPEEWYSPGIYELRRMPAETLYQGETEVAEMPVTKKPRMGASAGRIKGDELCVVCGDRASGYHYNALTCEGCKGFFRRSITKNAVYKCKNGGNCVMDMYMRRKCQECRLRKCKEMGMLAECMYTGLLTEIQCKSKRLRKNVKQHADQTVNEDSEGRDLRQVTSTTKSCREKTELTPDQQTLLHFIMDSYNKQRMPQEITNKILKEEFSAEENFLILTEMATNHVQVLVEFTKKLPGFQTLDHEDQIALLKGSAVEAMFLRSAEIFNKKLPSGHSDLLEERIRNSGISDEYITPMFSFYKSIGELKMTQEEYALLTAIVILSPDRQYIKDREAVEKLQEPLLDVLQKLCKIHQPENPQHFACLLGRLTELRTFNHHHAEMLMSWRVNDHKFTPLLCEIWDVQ
Sequence of Steroid hormone receptor ERR1 (Homo sapiens) (P11474 whole entry, looked up, the tested form may be a part): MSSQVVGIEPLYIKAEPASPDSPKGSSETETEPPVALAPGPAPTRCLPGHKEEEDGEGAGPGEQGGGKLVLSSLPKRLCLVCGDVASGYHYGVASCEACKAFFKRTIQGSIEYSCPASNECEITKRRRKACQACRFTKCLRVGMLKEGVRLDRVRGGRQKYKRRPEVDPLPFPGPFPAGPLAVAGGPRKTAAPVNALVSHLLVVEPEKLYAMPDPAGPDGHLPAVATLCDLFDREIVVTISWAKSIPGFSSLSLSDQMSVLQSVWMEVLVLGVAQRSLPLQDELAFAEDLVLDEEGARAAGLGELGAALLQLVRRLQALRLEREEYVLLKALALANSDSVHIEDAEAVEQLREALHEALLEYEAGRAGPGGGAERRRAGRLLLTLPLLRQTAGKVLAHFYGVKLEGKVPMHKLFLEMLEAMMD

On to `FC(F)(F)COC(OCC(F)(F)F)OCC(F)(F)F`, for which the molecule was classed as inactive in [1], in experiment [2], in experiment [3], in experiment [4], in [5] and in experiment [6]. The call in [7], in experiment [8], in experiment [9], in [10], in experiment [11] and in experiment [12] was inactive. Moreover, the molecule was called inactive in experiment [13], in experiment [14] and in experiment [15].
For the molecule `COc1cc(C(C)C)c2c(c1)S(=O)(=O)N(COc1cc(=O)n3cccc(OCCN4CCCCC4)c3n1)C2=O`, the molecule was classed as inactive in experiment [1], in experiment [2], in [16], in [9], in experiment [17] and in [18]. The molecule was classed as inactive in experiment [12], in experiment [13] and in [14]. Moreover, the AC50 in experiment [3] was 5.67 µM (active); in [4], 2.75 µM (active); in experiment [5], 2.75 µM (active); in experiment [7] it was 6.56 µM (active); in experiment [10], 4.68 µM (active); in [15], 3.64 µM (active).
As for `FC(F)C(F)(F)COCC1CO1` (centres undefined), the molecule was classed as inactive in experiment [1], in experiment [2], in [3], in [4], in experiment [6] and in experiment [7]. Also, the call in [16], in [10], in [19], in experiment [11], in [18] and in [12] was inactive. The molecule was classed as inactive in experiment [13], in [14] and in experiment [15].
On to `OCCOCCOCCO`, for which the outcome in experiment [1], in [2], in experiment [3], in experiment [4], in experiment [5] and in [7] was inactive. Moreover, the result in [16], in experiment [9], in experiment [11], in experiment [18], in [12] and in experiment [13] was inactive. The result in experiment [14] and in experiment [15] was inactive.

As usually defined, the AC50 is the concentration at which the activity in the assay is half-maximal.
